Experimental data reported in PubChem BioAssay (NCI).
About 83,000 compounds went through this panel and 20% of them were active in at least one assay; those are over-represented in the sample as a whole.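 Plates (96-well) were seeded with cells, treated with compound at one concentration, and incubated for 48 hours before percent growth was determined.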 Activity calls are given as the source filed them. Rule for the calls: active = growth percent below 10; inactive = the rest.

Legend:
Test in all cases: NCI-60 one-dose screen, 48 h (100 = growth as untreated, 0 = no growth, -100 = all killed)
Conditions in all cases: 10 µM unless noted
MOLT-4 leukemia = test system: MOLT-4 leukemia
RPMI-8226 leukemia = test system: RPMI-8226 leukemia
OVCAR-8 ovarian = test system: OVCAR-8 ovarian
OVCAR-5 ovarian = test system: OVCAR-5 ovarian
OVCAR-4 ovarian = test system: OVCAR-4 ovarian
SK-OV-3 ovarian = test system: SK-OV-3 ovarian
IGROV1 ovarian = test system: IGROV1 ovarian
OVCAR-3 ovarian = test system: OVCAR-3 ovarian
HS 578T breast = test system: HS 578T breast
NCI/ADR-RES ovarian = test system: NCI/ADR-RES ovarian
T-47D breast = test system: T-47D breast
BT-549 breast = test system: BT-549 breast
MDA-MB-435 melanoma = test system: MDA-MB-435 melanoma
SW-620 colon = test system: SW-620 colon
MCF7 breast = test system: MCF7 breast
HCT-116 colon = test system: HCT-116 colon
HCC-2998 colon = test system: HCC-2998 colon
KM12 colon = test system: KM12 colon

Measured: growth

CCN(CC)c1ccc2c(c1)OC(N)=C(C#N)C2c1cc(OC)c2c(c1)OCO2 (stereo not given)
inactive: MOLT-4 leukemia 23.7% | RPMI-8226 leukemia 26.6% | OVCAR-8 ovarian 17.6% | OVCAR-5 ovarian 51.6% | OVCAR-4 ovarian 43.5% | IGROV1 ovarian 24% | T-47D breast 57.1% | BT-549 breast 16.6% | SW-620 colon 20.6% | MCF7 breast 14.4%
active: SK-OV-3 ovarian 9.72% | OVCAR-3 ovarian -30.7% | HS 578T breast 9.12% | NCI/ADR-RES ovarian -5.05% | MDA-MB-435 melanoma -13% | HCT-116 colon -8.55% | HCC-2998 colon -3.32% | KM12 colon 2.07%

Fc1ccc2c(c1)c(-c1nc(-c3c[nH]c4ncccc34)cs1)cn2CCN1CCOCC1
active: T-47D breast 7.41%
inactive: MOLT-4 leukemia 35.4% | RPMI-8226 leukemia 29% | OVCAR-8 ovarian 33.5% | OVCAR-5 ovarian 89.8% | OVCAR-4 ovarian 44.7% | SK-OV-3 ovarian 87.2% | IGROV1 ovarian 21.5% | OVCAR-3 ovarian 59.5% | HS 578T breast 53.8% | NCI/ADR-RES ovarian 33.6% | BT-549 breast 49.6% | MDA-MB-435 melanoma 21.5% | SW-620 colon 62.9% | MCF7 breast 29.7% | HCT-116 colon 52.6% | HCC-2998 colon 92.9% | KM12 colon 32.2%

O=C(O)c1ccc([S-])cc1.[Au+].c1ccc(CN2[CH-]N(Cc3ccccc3)C(c3ccccc3)=C2c2ccccc2)cc1
active: MOLT-4 leukemia -1.59% | RPMI-8226 leukemia -11% | OVCAR-8 ovarian 1.87% | OVCAR-5 ovarian -14.2% | SK-OV-3 ovarian -5% | IGROV1 ovarian -58.6% | OVCAR-3 ovarian -95.2% | NCI/ADR-RES ovarian 3.13% | T-47D breast -66.5% | BT-549 breast -21.2% | MDA-MB-435 melanoma -9.04% | SW-620 colon -50.2% | MCF7 breast -86.1% | HCT-116 colon -84.7% | HCC-2998 colon -72.7% | KM12 colon -26.1%
inactive: OVCAR-4 ovarian 38.1% | HS 578T breast 23.2%

COc1cc(C=Nc2cccc(C(=O)O)c2)ccc1N(CCCl)CCCl
inactive: MOLT-4 leukemia 97.9% | RPMI-8226 leukemia 100% | OVCAR-8 ovarian 95.2% | OVCAR-5 ovarian 110% | OVCAR-4 ovarian 114% | SK-OV-3 ovarian 110% | IGROV1 ovarian 97% | OVCAR-3 ovarian 105% | HS 578T breast 92.8% | NCI/ADR-RES ovarian 103% | T-47D breast 96.3% | MDA-MB-435 melanoma 91.5% | SW-620 colon 90.4% | MCF7 breast 95.2% | HCT-116 colon 104% | HCC-2998 colon 74.4% | KM12 colon 57.3%

O=C(CCl)c1ccc([N+](=O)[O-])o1
active: MOLT-4 leukemia -52.8% | RPMI-8226 leukemia -47.7% | OVCAR-8 ovarian 8.79% | OVCAR-5 ovarian -72.8% | OVCAR-4 ovarian 2.25% | IGROV1 ovarian 1.46% | OVCAR-3 ovarian -100% | NCI/ADR-RES ovarian -49.5% | T-47D breast -53.5% | MDA-MB-435 melanoma -4.26% | SW-620 colon -97% | HCT-116 colon -100% | KM12 colon -21.2%
inactive: SK-OV-3 ovarian 102% | HS 578T breast 40.9% | BT-549 breast 44.3% | MCF7 breast 18.6% | HCC-2998 colon 31.1%

NC(N)=N/N=C\c1c[nH]c2ccc(Br)cc12
inactive: MOLT-4 leukemia 79.2% | RPMI-8226 leukemia 80.8% | OVCAR-8 ovarian 83.1% | OVCAR-5 ovarian 91.8% | OVCAR-4 ovarian 97.2% | SK-OV-3 ovarian 97.4% | IGROV1 ovarian 101% | OVCAR-3 ovarian 81.4% | HS 578T breast 80.6% | NCI/ADR-RES ovarian 87% | T-47D breast 36.6% | BT-549 breast 23.7% | MDA-MB-435 melanoma 98.1% | SW-620 colon 101% | MCF7 breast 75.4% | HCT-116 colon 92% | KM12 colon 94.9%

COc1ccc(/C=C/c2cc(OC)c(OC)c(OC)c2)cc1NC(=O)/C=C/c1ccc(F)cc1
active: SK-OV-3 ovarian -29% | OVCAR-3 ovarian -10.9% | HS 578T breast 5.66% | NCI/ADR-RES ovarian -3.74% | MDA-MB-435 melanoma -41.4%
inactive: MOLT-4 leukemia 13.5% | RPMI-8226 leukemia 51.8% | OVCAR-8 ovarian 36.7% | OVCAR-5 ovarian 57.5% | OVCAR-4 ovarian 61.4% | IGROV1 ovarian 46.9% | T-47D breast 32.1% | BT-549 breast 35.1% | SW-620 colon 30.5% | MCF7 breast 20.6% | HCT-116 colon 23% | HCC-2998 colon 17.2% | KM12 colon 25%

CC1=C(CNO)C2=C(C)C3(CC3)[C@@](C)(O)C(=O)C2=C1
active: OVCAR-5 ovarian 1.01% | OVCAR-4 ovarian -8.4% | SK-OV-3 ovarian 4% | IGROV1 ovarian -8.2% | OVCAR-3 ovarian -16.5% | BT-549 breast -13% | HCT-116 colon 2.04% | HCC-2998 colon -33.4%
inactive: MOLT-4 leukemia 51% | RPMI-8226 leukemia 99.4% | OVCAR-8 ovarian 34.5% | HS 578T breast 40.2% | NCI/ADR-RES ovarian 29.7% | MDA-MB-435 melanoma 92.1% | SW-620 colon 65.7% | MCF7 breast 10.6% | KM12 colon 70%

C=COC(=O)CCN1CC1
inactive: MOLT-4 leukemia 98.2% | RPMI-8226 leukemia 104% | OVCAR-8 ovarian 104% | OVCAR-5 ovarian 110% | OVCAR-4 ovarian 107% | SK-OV-3 ovarian 101% | IGROV1 ovarian 108% | OVCAR-3 ovarian 112% | HS 578T breast 104% | NCI/ADR-RES ovarian 111% | T-47D breast 106% | BT-549 breast 110% | MDA-MB-435 melanoma 105% | SW-620 colon 106% | MCF7 breast 101% | HCT-116 colon 103% | HCC-2998 colon 110% | KM12 colon 107%

O=C1CCC2(O)[C@@H]3Cc4ccc(O)c5c4[C@]2(CCN3Cc2ccoc2)C1O5 (stereo not given in full)
inactive: MOLT-4 leukemia 101% | RPMI-8226 leukemia 101% | OVCAR-8 ovarian 102% | OVCAR-5 ovarian 98.7% | OVCAR-4 ovarian 105% | SK-OV-3 ovarian 105% | IGROV1 ovarian 112% | OVCAR-3 ovarian 107% | HS 578T breast 105% | T-47D breast 98.1% | BT-549 breast 110% | MDA-MB-435 melanoma 105% | SW-620 colon 102% | MCF7 breast 97.5% | HCT-116 colon 88.1% | HCC-2998 colon 104% | KM12 colon 98.2%

Fc1ccc(N2COOC3(OOC2)C2CC4CC(C2)CC3C4)cc1
inactive: MOLT-4 leukemia 92.8% | RPMI-8226 leukemia 95.4% | OVCAR-8 ovarian 86.7% | OVCAR-5 ovarian 98.6% | OVCAR-4 ovarian 101% | SK-OV-3 ovarian 105% | IGROV1 ovarian 16.5% | OVCAR-3 ovarian 97% | HS 578T breast 109% | NCI/ADR-RES ovarian 53.2% | T-47D breast 75.7% | BT-549 breast 95.4% | MDA-MB-435 melanoma 94.4% | SW-620 colon 109% | MCF7 breast 76.1% | HCT-116 colon 90.9% | KM12 colon 82.7%

O=C(c1cccc(O)c1O)c1cn(Cc2ccc(F)cc2)c2cccc(O)c12
active: MOLT-4 leukemia 4.3% | RPMI-8226 leukemia 9.16% | IGROV1 ovarian -42.8%
inactive: OVCAR-8 ovarian 30.5% | OVCAR-5 ovarian 33.8% | OVCAR-4 ovarian 39% | SK-OV-3 ovarian 40.7% | OVCAR-3 ovarian 22.3% | HS 578T breast 45.5% | NCI/ADR-RES ovarian 19.3% | T-47D breast 34.5% | BT-549 breast 41.4% | MDA-MB-435 melanoma 14.2% | SW-620 colon 37.1% | HCT-116 colon 30.7% | HCC-2998 colon 35.6% | KM12 colon 44.1%

CC[CH2][Sn]([Cl])([Cl])[CH2]CC
inactive: MOLT-4 leukemia 58.6% | RPMI-8226 leukemia 19% | OVCAR-8 ovarian 89.7% | OVCAR-5 ovarian 94.9% | OVCAR-4 ovarian 95.2% | SK-OV-3 ovarian 107% | IGROV1 ovarian 84.6% | OVCAR-3 ovarian 105% | HS 578T breast 96.8% | NCI/ADR-RES ovarian 106% | MDA-MB-435 melanoma 79.8% | SW-620 colon 36.9% | MCF7 breast 50.4% | HCT-116 colon 79.9% | KM12 colon 101%
active: T-47D breast -3.16%

O=C(O)C(Cl)(Cl)C(F)(F)F
inactive: MOLT-4 leukemia 112% | RPMI-8226 leukemia 108% | OVCAR-8 ovarian 112% | OVCAR-5 ovarian 103% | OVCAR-4 ovarian 104% | SK-OV-3 ovarian 110% | IGROV1 ovarian 104% | OVCAR-3 ovarian 101% | HS 578T breast 95.9% | NCI/ADR-RES ovarian 102% | BT-549 breast 96.9% | MDA-MB-435 melanoma 97.7% | SW-620 colon 94.7% | HCT-116 colon 105% | HCC-2998 colon 99.9% | KM12 colon 102%

N#CC1(c2ccccc2)CCN(Cc2ccccc2)CC1
inactive: MOLT-4 leukemia 107% | RPMI-8226 leukemia 77% | OVCAR-8 ovarian 104% | OVCAR-5 ovarian 98% | OVCAR-4 ovarian 113% | SK-OV-3 ovarian 107% | IGROV1 ovarian 115% | OVCAR-3 ovarian 101% | HS 578T breast 96.3% | NCI/ADR-RES ovarian 99.7% | BT-549 breast 102% | MDA-MB-435 melanoma 95.2% | SW-620 colon 101% | HCT-116 colon 104% | KM12 colon 99.7%

C/C(Cc1ccc(Cl)cc1)=C(\c1ccc(OCCN2CCOCC2)cc1)c1ccc(OC(=O)Cc2ccccc2)cc1
inactive: MOLT-4 leukemia 94.8% | RPMI-8226 leukemia 84% | OVCAR-8 ovarian 92% | OVCAR-5 ovarian 91.1% | OVCAR-4 ovarian 101% | SK-OV-3 ovarian 109% | IGROV1 ovarian 86.4% | OVCAR-3 ovarian 101% | HS 578T breast 99.1% | NCI/ADR-RES ovarian 98.7% | BT-549 breast 96.9% | MDA-MB-435 melanoma 98.6% | SW-620 colon 96.5% | MCF7 breast 69.4% | HCT-116 colon 86.1% | HCC-2998 colon 91.3% | KM12 colon 98%

CCn1nccc1NC(=O)C(=O)c1cn(Cc2ccc(F)cc2)c2cccc(OC)c12
active: IGROV1 ovarian 3.65%
inactive: MOLT-4 leukemia 66.4% | RPMI-8226 leukemia 59.9% | OVCAR-8 ovarian 92.2% | OVCAR-5 ovarian 96.8% | OVCAR-4 ovarian 94.8% | SK-OV-3 ovarian 100% | OVCAR-3 ovarian 94% | HS 578T breast 89% | NCI/ADR-RES ovarian 90.2% | BT-549 breast 86.1% | MDA-MB-435 melanoma 104% | SW-620 colon 93.3% | MCF7 breast 97.3% | HCT-116 colon 51.1% | KM12 colon 97.2%
